# Measured values reported in PubChem BioAssay (NCI).
# Compounds without any hit were thinned out: in the full panel of roughly 79,000, 15% have a hit. A number with no mark means an inactive call. Active and inactive are the calls of the source. Rule as the data show it: active = growth inhibition above about 70%; inactive = the rest. Where a SMILES comes first, the peptide text is derived from it. Bridges are numbered along the chain shown (N, C = ends). Roman numbers before positions name the chains, in order. [ ]: non-standard residue; d: D form. The star is where a group is joined. Quinoxaline2carbonyl = O=C(c1cnc2ccccc2n1)*; NMeV = CN[CH](C(=O)O)C(C)C; NMeC = CN[CH](CS)C(=O)O
# Experiments:
# [1] = NCI Yeast Anticancer Drug Screen. Data for the rad50 strain (AID 155);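 also: 0% = growth of vehicle-only cultures of the same strain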; details: S. cerevisiae rad50 strain growth inhibition; at 50.0 µM; active compounds read high
# Summary of the method: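 Compounds were tested on a yeast strain with an engineered DNA damage repair alteration; the reported value is growth inhibition normalised to vehicle treatment.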
# [2] = NCI Yeast Anticancer Drug Screen. Data for the mec2-1 strain (AID 157); details: S. cerevisiae mec2-1 strain, at 50.0 µM, active compounds read high
# Summary of the method: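 Mutant yeast (mec2-1) grown with compound; growth inhibition relative to vehicle control reported.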
# [3] = NCI Yeast Anticancer Drug Screen. Data for the sgs1 mgt1 strain (AID 161);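 also: 0% = growth of cultures given vehicle only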; details: S. cerevisiae sgs1 mgt1 strain, at 50.0 µM, active compounds read high
# Summary of the method: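 Compounds are added to genetically altered yeast, and growth is compared with cultures given vehicle alone to give percent inhibition.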
# [4] = NCI Yeast Anticancer Drug Screen. Data for the cln2 rad14 strain (AID 165);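 also: 0% = growth equal to vehicle treated cultures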; details: S. cerevisiae cln2 rad14 strain, at 50.0 µM, active compounds read high
# Summary of the method: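 Readout is yeast growth inhibition versus vehicle-treated controls, using a strain with cln2 and rad14 alterations exposed to compound.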
# [5] = NCI Yeast Anticancer Drug Screen. Data for the bub3 strain (AID 167); details: S. cerevisiae bub3 mutant strain, at 50.0 µM, active compounds read high
# Summary of the method: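 Growth of a checkpoint-deficient yeast mutant is measured after compound exposure. Values represent inhibition relative to vehicle.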
# [6] = NCI Yeast Anticancer Drug Screen. Data for the mlh1 rad18 strain (AID 175); details: S. cerevisiae mlh1 rad18 strain growth inhibition; at 50.0 µM; active compounds read high
# Summary of the method: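 Genetically defined yeast (DNA repair-deficient) exposed to compounds; growth inhibition determined relative to vehicle.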
SMILES,growth inhibition [1],growth inhibition [2],growth inhibition [3],growth inhibition [4],growth inhibition [5],growth inhibition [6]
c1cc2c(cc1NC1=NCCO1)CCC2,3.65%,4.65%,2.75%,-31.6%,8.6%,-0.65%
NC1=C(c2nc(-c3cc4ccccc4oc3=O)cs2)C(c2ccco2)c2c(c3ccccc3oc2=O)O1 (configuration not stated),-3.15%,-9.9%,-21.4%,-38.8%,4.1%,-14.3%
O=C1NC2NC3NC(=O)NC3NC2N1 (configuration not stated),3.6%,1.85%,0.2%,-5.25%,10.2%,-24.4%
COc1cc(C2c3cc4c(cc3OC(C)(O)C2C)OCO4)cc(OC)c1OC (configuration not stated),8.8%,-1.15%,9.85%,-25.4%,-16.9%,15.2%
COc1cc(C2c3cc4c(cc3OC(C)(O)C2C(C)=O)OCO4)cc(OC)c1OC (configuration not stated),-10.2%,-0.15%,3.9%,-18.6%,-1.1%,-7.45%
c1cc2c(cc1[C@@H]1OC[C@@H]3[C@H]1CO[C@H]3c1ccc3c(c1)OCO3)OCO2,14.1%,12.8%,47.2%,12.2%,65.5%,6.15%
CCN(CC)/C(=C\Cl)Nc1ccccn1,-0.9%,-4%,-0.7%,3.35%,6.55%,-2.45%
C/C=C\C(C)=C/C(C)C(=O)CC(O)CC1CC(=O)NC(=O)C1 (configuration not stated),11.6%,-20.4%,-6.9%,11.8%,7.85%,13.3%
CCC(=O)NCC1CCCN2CCCCC12 (configuration not stated),-4.55%,-8.35%,-18.5%,2.65%,6.95%,-22%
CCCOP1(=O)C=C(O)C(Cl)=C(C)C1 (configuration not stated),-32.5%,-15.4%,-42.8%,-12.8%,-19.4%,-46.8%
CCC(=O)OC1(c2ccccc2)CCN(CCC(=O)c2ccccc2)CC1,45.5%,28.4%,36.8%,19.2%,36.8%,25.9%
CCCCOC(=O)c1ccccc1C(=O)OCc1ccccc1,-3.45%,-11.7%,-2.85%,-43.7%,2.8%,-5.25%
C[Se]c1ncnc2c1c(C#N)cn2C1OC(CO)C(O)C1O (configuration not stated),0.75%,14.3%,-3.3%,-13.5%,1.45%,2.65%
COc1cc(/C=N/NC(=O)CN(C)C)cc(OC)c1N(CCCl)CCCl,8.85%,10.4%,-15.7%,17.9%,-2.25%,5.2%
CC1(C)COP(=S)(SCCC#N)OC1,-38.8%,-7.1%,0.95%,-29.4%,12.8%,-0.55%
"CC1NC(=O)C(NC(=O)c2cnc3ccccc3n2)COC(=O)C(C(C)C)N(C)C(=O)C2CSSCC(C(=O)N(C)C(C(C)C)C(=O)OCC(NC(=O)c3cnc4ccccc4n3)C(=O)NC(C)C(=O)N2C)N(C)C1=O (configuration not stated) (I: Quinoxaline2carbonyl-SA[NMeC][NMeV] / II: Quinoxaline2carbonyl-SA[NMeC][NMeV]; ester I:1-II:C, I:C-II:1; disulfide I:3-II:3; configuration not given here)",87.3% (active),90.5% (active),90% (active),86.7% (active),88.2% (active),89.7% (active)
CCN1CC2CCC1C2 (configuration not stated),5.2%,-3.05%,-14.5%,5.5%,3.7%,4.35%
C=C(C)C1(CCC)C(=O)NC(=S)NC1=O,23.4%,19.7%,17.6%,25.6%,4.35%,22.4%
CC(C)OP(=O)(OC(C)C)C(=O)Nc1ccc(Cl)cc1,-24.9%,16.1%,5.85%,-29.9%,16.5%,-8%
CC1(C[N+](C)(C)C)COC(C)(C)O1 (configuration not stated),-3.95%,11.6%,5.25%,-2.85%,5.3%,3.95%
[N-]=[N+]=[N-],6.75%,5.75%,15%,-3.05%,18%,-13.7%

SMILES,growth inhibition [1],growth inhibition [2],growth inhibition [3],growth inhibition [4],growth inhibition [5],growth inhibition [6]
NC(=O)c1cc([N+](=O)[O-])cc([N+](=O)[O-])c1N(CCCl)CCCl,-3%,-10.9%,-15.4%,-3.8%,-8.95%,-14.6%
[C-]#[O+].[C-]#[O+].[C-]#[O+].[C-]#[O+].[Cr].c1ccc(P(CCP(CCP(c2ccccc2)c2ccccc2)c2ccccc2)CCP(c2ccccc2)c2ccccc2)cc1 (configuration not stated),20.7%,23.2%,29.2%,16.8%,21.4%,31.6%
CCOP(=S)(OCC)Oc1cnn(C)c(=S)c1Cl,12.8%,-18.6%,-0.85%,10.3%,-4.85%,8.05%
CN(CCC#N)c1ccc(C=C(C#N)C#N)cc1,7.25%,11.3%,7.65%,8.05%,24.7%,5.65%
CCOC(=O)C(C)(Br)CC (configuration not stated),-19.4%,-3.25%,-17.4%,-81.4%,-22.1%,-7.8%
O=NNc1ncc([N+](=O)[O-])cn1,-1.05%,5.35%,-5.9%,-23.4%,-5%,-8.4%
CCCCCCCCCCP(=O)(O)O,-4.9%,-27.4%,-13.3%,-30.3%,-1.6%,-2.85%
c1cc(C2O[C@H]3CCCN3[C@@H]2c2ccncc2)ccn1 (some centres not stated),-30.6%,-17.9%,1.15%,2.85%,-14.8%,-25.4%
CCC12C=CCN3CCC4(C(=C(C(=O)OC)C1)Nc1ccccc14)[C@H]32 (some centres not stated),6.7%,6%,6%,-8%,7.25%,0.8%
COc1ccc(CCN)c(OC)c1,-11.2%,2.8%,-3.5%,-13.1%,-8.25%,-35.1%
CC(Oc1ccc(-c2ccccc2)cc1)C(=O)O (configuration not stated),-14.8%,-1.25%,-9.25%,-4.8%,-13.1%,-23.4%
O=C(NC1=NN(Cc2ccccc2)C(=O)C1)c1ccc(S(=O)(=O)F)cc1,-0.35%,-14.9%,19.6%,9.55%,9.8%,11.6%
COc1cc2c(cc1O)CC1c3c(cc(O)c(OC)c3-2)CCN1C (configuration not stated),1.55%,-8.45%,-10.8%,-15.8%,-26.1%,2.85%
COc1c2c(cc3c1OCO3)[C@]13C=C[C@H](OC)C[C@H]1N(C2)CC3O (some centres not stated),17.2%,5.75%,3.6%,-0.55%,1.55%,-53.9%
S=C([S-])N1CCCCC1.S=C([S-])N1CCCCC1.[Zn],79.5% (active),73.3% (active),96% (active),22.9%,-3%,65%
Cc1cc(S(=O)(=O)F)ccc1NC(=O)/C=C/c1ccc([N+](=O)[O-])cc1,8.95%,4%,0.75%,0.55%,21.4%,-8.15%
COc1ccc(C2C=C(c3ccc4c(c3)OCO4)Oc3c2c(=O)oc2ccccc32)cc1OC (configuration not stated),11.5%,4.1%,10.1%,16.4%,22.7%,37%
CCN(CC)C(=O)CCNC(C)Cc1c[nH]c2ccccc12 (configuration not stated),-4.1%,-13.7%,39.9%,22.1%,8.85%,-37.5%
CC1OC(OC2CCC3(C=O)C4CCC5(C)C(C6=CC(=O)OC6)CCC5(O)C4CCC3(O)C2)C(O)C(O)C1O (configuration not stated),14.3%,-8.35%,-5.65%,13.5%,-9.15%,-4.3%
N.N.N.N.N.N.[Br-].[Co+3],-0.9%,7.7%,-34.2%,6.3%,-1.2%,22.6%
CC(=O)CC(C)=O.CC(=O)CC(C)=O.[Cl][Sn][c]1ccccc1,40.8%,23.7%,49.6%,8.4%,35.1%,57.5%
